Assay outcomes: PubChem BioAssay, National Center for Advancing Translational Sciences (NCATS)
ELG1 repair inh = qHTS screen for small molecules that inhibit ELG1-dependent DNA repair in human embryonic kidney (HEK293T) cells expressing luciferase-tagged ELG1 | HEK293T ELG1-luciferase reporter, luminescence, 16 h; DNA damage induced by 5-fluorouridine | Potency, µM (highest dose often 46.1 µM), hits mostly inhibitors | 330,000 compounds, 2.3% hits; note: nearly all actives have a fitted effect of over 55% in size
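Reporter activity after DNA damage by 5-fluorouridine is monitored. Compound-treated cells incubate 16 hr at 37 °C, then ONE-Glo is added for 30 min before luminescence reading.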
RORg inh = qHTS for inhibitors of ROR gamma transcriptional activity; Drosophila S2 Gal4-RORgamma UAS-luciferase reporter, 20 h; 310,000 compounds, 5.4% hits; Potency, µM (doses to about 53.6 µM), usual class: inhibitors; note: nearly all actives have a fitted effect of over 60% in size
Target sequence (P51450 whole entry, looked up, the tested form may be a part): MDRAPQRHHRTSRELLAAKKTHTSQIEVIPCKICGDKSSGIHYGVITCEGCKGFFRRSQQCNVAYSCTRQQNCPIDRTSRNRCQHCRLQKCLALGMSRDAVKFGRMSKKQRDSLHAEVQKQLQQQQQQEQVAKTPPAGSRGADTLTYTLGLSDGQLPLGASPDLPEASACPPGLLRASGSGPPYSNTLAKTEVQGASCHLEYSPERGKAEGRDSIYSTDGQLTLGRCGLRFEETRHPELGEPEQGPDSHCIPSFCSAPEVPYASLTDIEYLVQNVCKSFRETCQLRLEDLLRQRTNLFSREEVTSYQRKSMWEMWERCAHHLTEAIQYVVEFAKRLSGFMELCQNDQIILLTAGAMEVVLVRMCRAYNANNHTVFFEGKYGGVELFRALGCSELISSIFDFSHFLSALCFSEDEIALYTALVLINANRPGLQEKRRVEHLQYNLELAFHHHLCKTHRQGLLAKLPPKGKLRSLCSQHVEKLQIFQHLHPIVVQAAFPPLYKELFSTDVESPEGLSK
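Schneider cells (Drosophila), stable Gal4 DBD–ROR gamma + UAS-luc; 1 hr cmpd preincubation; Cu2+ induction 700 uM final; 20 hr ambient; luminescence.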
Gal4-VP16 FLuc = VP16 counterscreen qHTS for inhibitors of ROR gamma transcriptional activity | Drosophila S2 Gal4-VP16 UAS-luciferase, luminescence, 20 h | Potency, µM (series often up to 53.6 µM), hits mostly inhibitors | 310,000 compounds, 3.5% hits | AID 2546, 2010;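 note: Gal4-VP16 expression switched on by copper sulfate through the metallothionein promoter; nearly all actives have a fitted effect of over 50% in size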
SW480 rerep = A quantitative high throughput screen for small molecules that induce DNA re-replication in SW480 colon adenocarcinoma cells; SW480 DNA re-replication, Hoechst DNA content imaging, 48 h; Potency, µM (titrated, usually from 46.1 µM), usual class: activators; 340,000 compounds, 1.8% hits; note: nearly all actives have a fitted effect of over 55% in size
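Hoechst fluorescence of nuclei (405 nm excitation, 500-530 nm emission) measured by plate-scanning imager after 48 hr compound exposure at 37 C; re-replication scored as increased number of nuclei with elevated intensity.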
MCF10A rerep = A quantitative high throughput screen for small molecules that induce DNA re-replication in MCF 10a normal breast cells. AID 624296, 2012. Potency, µM (series often up to 46.1 µM), hits mostly activators. MCF 10A DNA re-replication, Hoechst nuclear intensity, 48 h. 350,000 compounds, 2.9% hits; note: nearly all actives have a fitted effect of over 50% in size
Of the large screens only hits and unclear results are named; the others gave an inactive call. Most compounds without a hit are left out; they make up all but 10% or so of the library. Calls come from the whole dose curve; as a rule, active = well fitted curve in the direction sought with a large enough effect; inconclusive = small, poorly fitted or top-dose-only effect, or another doubt; inactive = no such curve, though single readings can be large; an effect the other way counts as inactive or inconclusive.

O=C(NC(=S)Nc1ccccc1O)c1cccnc1	RORg inh 11µM, Gal4-VP16 FLuc inconclusive, SW480 rerep inconclusive
COc1ccc(Cl)cc1NC(=S)NC1CCCC1	RORg inh 10µM, Gal4-VP16 FLuc 7.1µM
COc1ccc(S(=O)(=O)N2CCCCC2)cc1N(C)S(=O)(=O)c1ccccc1	RORg inh inconclusive
O=C(CSc1nccn1-c1ccc(Cl)cc1)N1CCCc2ccccc21	Gal4-VP16 FLuc inconclusive
Cc1cc(C)c(C)c(S(=O)(=O)NCc2ccc(C(=O)NCC3CCCO3)cc2)c1C (stereo unspecified)	none
O=c1cc(N2CCCCC2)c(-c2ccccc2)nn1Cc1ccc(F)cc1	ELG1 repair inh inconclusive, MCF10A rerep inconclusive
COc1cc2nc(C3CCC3)nc(N3CCN(c4ccccn4)CC3)c2cc1OC	ELG1 repair inh 10µM, MCF10A rerep inconclusive
CCCN1CCN(CCCNC(=O)CCn2nc(-c3ccccc3)ccc2=O)CC1	none
O=C(Nc1nccs1)C1CCCN(S(=O)(=O)c2cccc3cccnc23)C1 (stereo unspecified)	ELG1 repair inh 23µM
Cc1nn(CC(=O)NCC(C)c2ccccc2)c(=O)c2cccn12 (stereo unspecified)	none
CS(=O)(=O)N1CCC(Oc2ccccc2C(=O)N2CCNC(=O)C2)CC1	none
COc1ccc2oc(=O)c(/C(N)=N/NC(=O)c3ccncc3)cc2c1	RORg inh inconclusive
CC(=O)N1c2ccc(S(=O)(=O)NCC3CCC(C(=O)Nc4ncccc4C)CC3)cc2CC1C (stereo unspecified)	none
O=C(CSc1nc2ccc(NC(=O)C3CCCCC3)cc2s1)NCC1CCCO1 (stereo unspecified)	ELG1 repair inh 13µM
COc1cc(C(=O)OC(C)C(=O)Nc2ccc3c(c2)OCO3)ccc1OCc1c(C)noc1C (stereo unspecified)	ELG1 repair inh inconclusive
CCCCCCCCCCCCCCCC(=O)NCCc1ccc(O)c(O)c1	none (no result: ELG1 repair inh, SW480 rerep, MCF10A rerep)
O=C(Cc1ccccc1)N/N=C/c1cccs1	none
CCCOc1ccc(NCC(=O)Nc2ccc(C)cc2C)cc1	SW480 rerep inconclusive
Cc1ccc(C(=O)NC(=S)NCCCN2CCOCC2)cc1	ELG1 repair inh inconclusive, RORg inh 18µM
COc1ccc(/C=C2/C(=O)OCc3cc(OC)c(OC)cc32)cc1	SW480 rerep 4.1µM, MCF10A rerep inconclusive
Cc1cc(Br)ccc1NC(=O)CN(C)Cc1cccs1	none
COc1ccc(C2CC(c3ccccc3F)=NN2c2ccc(S(N)(=O)=O)cc2)cc1 (stereo unspecified)	SW480 rerep 0.92µM, MCF10A rerep 2.1µM (no result: RORg inh, Gal4-VP16 FLuc)
COc1ccc(-c2csc3ncnc(N4CCN(S(=O)(=O)c5ccc(Cl)s5)CC4)c23)cc1	ELG1 repair inh 8.2µM (no result: RORg inh, Gal4-VP16 FLuc)
CC(CCC(=O)O)C1CCC2C3C(O)CC4CC(O)CCC4(C)C3CC(O)C12C (stereo unspecified)	none
C/C(=N/NC(=O)c1cccs1)c1ccc(NC(=O)COc2ccc(Cl)cc2Cl)cc1	ELG1 repair inh inconclusive, SW480 rerep 9.2µM, MCF10A rerep 6.5µM
O=C(NNC(=O)C1CC(c2cccs2)=NO1)NC1CCCCC1 (stereo unspecified)	none
COc1c(C)cc(C(=O)C2CCCN(C(=O)CCc3scnc3C)C2)cc1C (stereo unspecified)	ELG1 repair inh 12µM, RORg inh inconclusive, MCF10A rerep inconclusive
CN(CCc1ccccn1)C(=S)NC(=O)c1ccco1	RORg inh 14µM, Gal4-VP16 FLuc inconclusive
CCCCn1c(N)c(N(CCC(C)C)C(=O)c2ccc(N3CCCC3=O)cc2)c(=O)[nH]c1=O	none (no result: RORg inh, Gal4-VP16 FLuc)
COc1cc(/C=N/NC(=S)NCc2ccccc2)ccc1OCC#N	ELG1 repair inh inconclusive, RORg inh 10µM, Gal4-VP16 FLuc inconclusive
Cc1nn(CC(=O)Nc2ccc3c(c2)OCO3)c(C)c1Cl	none
Cc1cc(NC(=O)c2c(-c3c(F)cccc3Cl)noc2C)no1	ELG1 repair inh inconclusive
C=CCNc1sc(C(=O)c2ccccc2)c(N)c1-c1nc2ccccc2s1	RORg inh 4.5µM, Gal4-VP16 FLuc 16µM
CCc1nnc(NC(=O)C2c3ccccc3Oc3ccccc32)s1	RORg inh 11µM, Gal4-VP16 FLuc inconclusive, SW480 rerep inconclusive, MCF10A rerep inconclusive
CCCc1cc(-c2[nH]ncc2-c2ccc3c(c2)OCCCO3)c(O)cc1O	ELG1 repair inh 21µM, RORg inh inconclusive, Gal4-VP16 FLuc inconclusive
CCN1C(=O)N[C@@H](CCc2ccccc2)[C@@H](C(=O)OC)[C@H]1C	MCF10A rerep inconclusive
CC(=O)NC(CSC(CC(=O)c1ccco1)c1ccc(C)cc1)C(=O)O (stereo unspecified)	ELG1 repair inh inconclusive, RORg inh inconclusive, Gal4-VP16 FLuc inconclusive, SW480 rerep inconclusive, MCF10A rerep 21µM
COc1ccccc1CNC(=O)CCNS(=O)(=O)c1cccc2nonc12	none
O=C(COc1ccc(/C=N/NC(=O)c2cc3ccccc3o2)cc1Cl)Nc1ccccc1	ELG1 repair inh inconclusive, RORg inh 1.3µM, Gal4-VP16 FLuc 0.89µM, MCF10A rerep inconclusive
CCc1ccc(OCC(=O)Nc2ccncc2)cc1	Gal4-VP16 FLuc 3.5µM
O=C(NC(=S)Nc1ccccc1[N+](=O)[O-])c1cncc(Br)c1	RORg inh 7.1µM, Gal4-VP16 FLuc 5.6µM
COc1cccc(C(=O)NC(=S)Nc2ccc(N3CCCC3)cc2)c1	RORg inh 2µM, Gal4-VP16 FLuc 8.91µM
COc1cccc(CN2CCN(CC(=O)Nc3ccccc3Cl)CC2)c1	ELG1 repair inh 13µM
O=C(NCc1ccc(Cl)cc1)C1CCCN1C(=O)Nc1ccc(F)cc1 (stereo unspecified)	none
COC(=O)c1cccc(NC(=S)Nc2ccc(Cl)c(Cl)c2)c1	MCF10A rerep inconclusive
COC(=O)[C@@]1(C)C=C[C@@H](Cc2ccccc2)N1C	none (no result: ELG1 repair inh, SW480 rerep, MCF10A rerep)
COCC1CCCN(C(=O)c2ccc3oc(Cc4ccc(Cl)cc4)nc3c2)C1 (stereo unspecified)	RORg inh inconclusive
CC(=O)Nc1ccc(NC(=O)C(C)Oc2ccc(Cl)cc2Cl)cc1 (stereo unspecified)	SW480 rerep inconclusive
COc1ccccc1C(=O)NC(=O)COC(=O)C1CCC1	none (no result: RORg inh, Gal4-VP16 FLuc)
